Our source for the inhibition values is PubChem BioAssay AID1626 (SRMLSC, 2009).

The campaign covered roughly 220,000 compounds. About 2,000 (0.91%) were called active. Not shown: some 2% with an inconclusive outcome. Only a sample is shown. Measured potencies and affinities stand elsewhere. A number with no mark means an inactive call. No stated cut-off is given here; in the data, inconclusive means inhibition above about 80% without an active follow-up result; inactive means below that; test concentration not stated here.

The assay can be described thus: M. tuberculosis H37Rv growth inhibitors, H37Rv strain (AID 1626).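 Further: bacteria incubated seven days before Alamar blue readout; 0% = bacteria only wells and 100% = bacteria with antibiotic wells.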 The following applies: active compounds read high, concentration not given here.
With `COc1ccc(C(C)=O)cc1COC(=O)C(CO)NS(=O)(=O)c1ccc(Br)cc1` (centres undefined), the inhibition (commonly the relative decrease from the control value, in per cent) is 7.85%.
As for `Cc1ccc(C(=O)N2CCN(c3cc4c(cc3[N+](=O)[O-])n(C)c(=O)n4C)CC2)cc1`, the inhibition was -9.29%.
With `CC(C)Sc1nc2c(c(=O)[nH]c(=O)n2C)n1Cc1ccc(Cl)cc1` the figure was 11.2%; with `O=c1c2ccccc2c(-c2ccccc2)nn1-c1ccccc1`, 8.6%; with `CC(C)NC(=O)C(=O)NC1CCCCCC1`, -2.43%.
Take `O=[N+]([O-])c1ccc(N/N=C/c2cn(-c3ccccc3)nc2-c2ccccc2)cc1`: the inhibition was 30.5%.
On to `COc1ccc(/C=N/NC(=O)c2c([N+](=O)[O-])c(C)nn2C)cc1`, for which the inhibition is 1.88%.
With `CS(=O)(=O)c1ccc2nc(NC(=O)c3ccc(NS(=O)(=O)c4cccc([N+](=O)[O-])c4)cc3)sc2c1` the figure was 34.8%.
For `CC(=NCC1CCCO1)c1c(O)n(-c2ccccc2C)c(=O)[nH]c1=O` (centres undefined) the value was -6.91%.
Regarding `N=c1c(C(=O)NCc2ccco2)cc2c(=O)n3ccccc3nc2n1CCc1ccccc1`, the inhibition is -6.57%.
With `CCCn1c(=N)c(C(=O)NCC2CCCO2)cc2c(=O)n3cccc(C)c3nc21` (centres undefined) the figure was -1.86%.
Consider `CCOCCCn1c(=N)c(C(=O)NCc2ccc3c(c2)OCO3)cc2c(=O)n3cccc(C)c3nc21`, for which the inhibition was 26.6%.
Regarding `CCNC(=O)c1cc2c(=O)n3cccc(C)c3nc2n(CCc2ccccc2)c1=N`, the inhibition is -3.98%.
`COc1ccc(N2CCN(C(=O)CCCCCn3c(=O)[nH]c4ccsc4c3=O)CC2)cc1`: the inhibition was 0.96%.
`CS(=O)(=O)N1Cc2ccccc2CC1C(=O)Nc1ccccc1C(N)=O` (centres undefined): the inhibition was 0.87%.
For the molecule `CCc1ccc(N2Cc3ccccc3C2)cc1`, the inhibition was 14.3%.
Take `CN(C)CCNC(=O)/C=N/O`: the inhibition was -1.95%.
With `O=C(NC1CCCCC1)c1ccccc1-c1ccccc1`, the inhibition was 0.73%.
As for `O=C(NC1CCCCCC1)c1ccccc1-c1ccccc1`, the inhibition is 36%.
For the molecule `COc1cc(/C=N/NC(=O)CCc2n[nH]c(=O)[nH]c2=O)cc(OC)c1OC`, the inhibition was -3.85%.
With `CCCCN1C(=O)CC(Sc2ncccc2C(=O)O)C1=O` (centres undefined), the inhibition is 3.02%.
In the case of `Cc1cc(N2C(=O)C3CCCN3C2c2cccc(Cl)c2)no1` (centres undefined), the inhibition was -8.92%.
`Cc1ccc(NC(=O)COc2ccccc2[N+](=O)[O-])nc1`: the inhibition is 0.84%.
On to `CN(C(=O)COc1ccccc1)c1nc(-c2ccc(F)cc2)cs1`, for which the inhibition was -0.64%.
On to `Cc1ccc(C(=O)N(CC#N)CC#N)cc1C`, for which the inhibition is 0.74%.
With `N#CCCN(C(=O)CCl)c1cccc(Cl)c1` the figure was 32.5%; with `Cc1cccc(-c2noc(CCCOc3ccc(Cl)cc3Cl)n2)c1`, -7.47%; with `Clc1ccc(C2=Nc3cc(Cl)ccc3OC2)cc1`, -4.24%.
For `Cc1ccc2c(c1)N=C(c1ccc(F)cc1)CO2`, the inhibition is -1.59%.
With `COCC(COCCCNC(=O)Nc1ccc(Br)cc1)OC` (centres undefined), the inhibition is 2.27%.
On to `CCOC(=O)c1sc(C)c2c1NC1(CCCCC1)NC2=O`, for which the inhibition is 2.89%.
`O=C(NCc1cccnc1)c1ccccc1CCc1ccccc1`: the inhibition is 5.46%.
For the molecule `Cc1ccc(CSc2nnc(-c3ccc(NS(=O)(=O)c4ccccc4)cc3)o2)cc1`, the inhibition is 11.7%.
For `C=CCSc1nnc(-c2cccnc2)o1` the value was -5.82%; for `COC(=O)CSc1nnc(-c2ccncc2)o1`, -2.74%; for `Cc1ccc(S(=O)(=O)Nc2ccc(-c3nnc(SCc4ccccc4Cl)o3)cc2)cc1`, 0.5%.
Turning to `N#CCSc1nnc(-c2sc3ccccc3c2Cl)o1`, the inhibition is 11.6%.
As to `NC(=O)CSc1nnc(-c2ccc([N+](=O)[O-])cc2)o1`, the inhibition is -3.14%.
For `CCOC(=O)CSc1ncc(-c2ccc([N+](=O)[O-])cc2)[nH]1` the value was 47.4%; for `CSc1nnc(-c2ccc([N+](=O)[O-])cc2)o1`, 34%.
With `COC(=O)c1cc(NS(=O)(=O)c2ccc(C)c3ccccc23)ccc1N1CCOCC1` the figure was -0.65%; with `O=C1CC(N2CCC(O)CC2)C(=O)N1c1ccc(Br)cc1` (centres undefined), -5.77%.
Take `O=C(CC1(O)C(=O)N(CCc2ccccc2)c2ccccc21)c1ccccn1` (centres undefined): the inhibition was -2.54%.
For `CC(=O)c1c(C)[nH]c(C(=O)OCC(=O)N2c3ccccc3NC(=O)C2(C)C)c1C` the value was 1.01%; for `CCS(=O)(=O)Nc1ccc(-c2nnc(SCC(=O)OC)o2)cc1`, 6.98%.
For `COC(=O)CSc1nnc(-c2ccc(S(=O)(=O)NCc3cccs3)cc2)o1` the value was 62.9%; for `COC(=O)COc1cc(Cl)c(C=O)cc1OC`, 4.35%.
For `COC(=O)COc1ccccc1/C=C1/NC(=O)NC1=O`, the inhibition is -6.93%.
For `OC1CN=C2CCCc3c2n(c2ccc(Cl)cc32)C1` (centres undefined) the value was -8.27%; for `CCN1CCn2c3c(c4cc(C)ccc42)CCCC31` (centres undefined), 3.23%; for `Cc1ccc2c(c1)c1c(n2C)C(=O)CCC1`, -12.1%.
In the case of `COc1ccc2c(c1)c1c3n2CCN(C)C3=NCC1`, the inhibition was -9.72%.
With `Cc1ccc(C(=O)Nc2cc(C)c(OCC(=O)N3CCOCC3)c(C)c2)cc1`, the inhibition is 0.81%.
Turning to `COc1ccc(C2C(C#N)=C(N)Oc3cc(C)n(Cc4ccco4)c(=O)c32)cc1` (centres undefined), the inhibition is 3.54%.
For `CC1(C)Cc2nc3sc4c(SCC(=O)O)ncnc4c3cc2CO1` the value was -5.61%; for `CCSc1ncnc2c1sc1nc3c(cc12)COC(C)(C)C3`, 12.9%.
As for `O=C(NCCCn1ccnc1)C(=O)NCC1OCCCN1S(=O)(=O)c1ccc(Cl)cc1` (centres undefined), the inhibition is 1.46%.
With `O=C(O)c1ccc(CN2CCCCC2)o1` the figure was -8.71%; with `COc1ccc(C2(CNC(=O)c3cccc([N+](=O)[O-])c3)CCCCC2)cc1OC`, 17.8%.
As for `COc1ccc(C2(CNC(=O)c3ccc(OC)c([N+](=O)[O-])c3)CCCCC2)cc1OC`, the inhibition is 8.89%.
For `O=C(Nc1nnc(SCC(=O)N2CCCCC2)s1)c1cccs1` the value was -7.76%; for `Cc1ccc(F)cc1NC(=O)C1CCN(c2cnccn2)CC1`, -7.04%; for `Cc1nn(Cc2ccccc2)c(N)c1-c1ccccc1`, -0.48%.
On to `O=C(Nc1ccccc1)c1n[nH]c(Cn2cncn2)n1`, for which the inhibition was -3.09%.
As for `O=C(CSc1nc2ccc(Cl)cc2[nH]1)NC1CCCc2ccccc21` (centres undefined), the inhibition is 17.1%.
With `COc1ccc(NC(=O)CSc2nc3ccc(OC)cc3[nH]2)cc1` the figure was 45.7%; with `COc1ccc2nc(SCC(=O)Nc3ccccc3)[nH]c2c1`, 6.28%.
With `NS(=O)(=O)c1cccc(NC(=O)CSc2nc3ccc(Cl)cc3[nH]2)c1`, the inhibition was -6.21%.
With `O=C(OCC(=O)N1CCCC1=O)C1COc2ccccc2O1` (centres undefined) the figure was 2.07%.
`CCN(CC)CCCNC(=O)c1cn(C)c2ccc(S(=O)(=O)N(C)C)cc2c1=O`: the inhibition is -9.88%.
Regarding `O=C(CCc1nc2ccccc2c(=O)[nH]1)N1CCN(c2ccc(F)cc2)CC1`, the inhibition was -1.16%.
Turning to `COc1cc(/C=N/n2c(-c3n[nH]c4c3CCC4)n[nH]c2=S)cc(OC)c1O`, the inhibition is -6.81%.
With `CC1CCN(S(=O)(=O)c2ccc3[nH]c(=O)cc(C(=O)O)c3c2)CC1`, the inhibition was -1.86%.
As for `CS(=O)(=O)c1ccc(Sc2nc3ccccc3s2)c([N+](=O)[O-])c1`, the inhibition was 76.8%.
On to `NS(=O)(=O)c1ccc(Sc2nc3ccccc3s2)c([N+](=O)[O-])c1`, for which the inhibition is 5.37%.
As to `CN1CCc2c(C#N)c(N3CCOCC3)nc(NCC3CCCO3)c2C1` (centres undefined), the inhibition is -11.2%.
For `C=CCSc1nnc(-c2sc(-c3ccccc3)nc2C)n1C` the value was 6.24%.
For `C#CCOCCOCCOCCNc1nc(N2CCN(C(=O)[C@H](CCC(=O)O)n3cc(C(N)CC(C)C)nn3)CC2)nc(N2CCN(C(=O)[C@H](Cc3ccc(O)cc3)n3cc(C(N)CC(C)C)nn3)CC2)n1` (some centres undefined), the inhibition was -8.68%.
Consider `Cc1ccc(C(=O)Nc2ncc(Cc3ccc(SC(F)F)cc3)s2)cc1`, for which the inhibition is 6.66%.
Take `O=C(Nc1ncc(Cc2ccccc2)s1)C1COc2ccccc2O1` (centres undefined): the inhibition was 13.8%.
With `CC(=O)Nc1ncc(Cc2cccc(Cl)c2)s1` the figure was 3.07%; with `CC(C)C(=O)Nc1ncc(Cc2ccccc2Cl)s1`, -0.08%; with `CC(C)C(=O)Nc1ncc(Cc2ccc(Cl)cc2)s1`, 18.6%.
With `Cc1ccc(C(=O)Nc2ncc(Cc3ccccc3)s2)o1` the figure was -9.94%; with `O=C(Nc1ncc(Cc2ccccc2Cl)s1)c1ccc([N+](=O)[O-])cc1`, -9.37%; with `O=C(Nc1ncc(Cc2cccc(Cl)c2)s1)c1ccc([N+](=O)[O-])cc1`, -4.66%.
As to `COc1cccc(C(=O)Nc2nnc(Cc3ccc(OC)c(OC)c3)s2)c1`, the inhibition was 4.42%.
In the case of `COC(=O)C1=C(C)N(Cc2ccco2)C(=O)N[C@H]1c1cccc(C(F)(F)F)c1`, the inhibition was -4.29%.
As for `COC(=O)C(NC(=O)CSc1nc(N)cc(=O)[nH]1)c1ccccc1` (centres undefined), the inhibition was 6.05%.
As to `Cc1ccc(SCC(=O)N(C)C2CCS(=O)(=O)C2)cc1` (centres undefined), the inhibition is 71.9%.
For `O=C(N/N=C/c1ccc(OCCCF)cc1)c1ccc(C(F)(F)F)cc1` the value was -7.89%.
Take `O=C(CSc1nnc(CNc2ccc(F)cc2)n1Cc1ccccc1)NCc1ccco1`: the inhibition was -3.56%.
Take `CCN(CC)C1=N/C(=C\c2ccc(OC)cc2)C(=O)N1c1ccccc1`: the inhibition was 5.04%.
For the molecule `COc1cc(NC(=O)CSc2nc3ccccc3cc2Cc2ccccc2)cc(OC)c1`, the inhibition was -2.51%.
